From PubChem BioAssay
A selection: hits, their analogues and other compounds. The true share with any hit is near 18%.
IL1B secr inh – blocks inflammasome-driven IL-1 beta release | THP-1 LPS/ATP IL-1B secretion, AlphaLISA, 16 h; hits give low values | activity change, % at 57.5 µM | AID 743279 | 360,000 compounds, 4.7% hits; in the data active = activity change below about -50%; inconclusive = mostly about -30% to -49%
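Secreted IL-1B measured by AlphaLISA bead assay after 16 h compound exposure of THP-1 cells; compounds (final up to 57.5 uM) added 1 h before LPS (250 ng/mL) and ATP (1.25 mM) stimulation; lower signal means less secretion.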
TDP1 cell noCPT – qHTS for Inhibitors of human tyrosyl-DNA phosphodiesterase 1 (TDP1): qHTS in cells in absence of CPT | DT40 Tdp1-/- hTDP1 cells, no CPT, ATP luminescence, 48 h | Potency, µM (top dose mostly 46.2 µM), most hits filed as inhibitors | 420,000 compounds, 15% hits | AID 686978, 2013; note: nearly all actives have a fitted effect of over 55% in size
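DT40 Tdp1-/-;hTDP1 cells, no CPT (DMSO vehicle only), 400 cells/well; compounds pin-transferred; ≥48 hr, 37 °C; CellTiter-Glo 30 min RT dark, luminescence read.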
HepG2 tox – kills HepG2 cells in TGF-b inhibitor counter-screen; HepG2 CAGA-GFP viability, ATP luminescence, 18 h; Potency, µM (doses to about 46.1 µM), hits mostly cytotoxic; 410,000 compounds, 0.76% hits; AID 588856
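HepG2 CAGA-GFP cells (1000/well, DMEM with 1% FBS) received compound, then TGF-beta at 500 pg/mL final, and were incubated 18 hours at 37 degrees C. Viability was read by CellTiter-Glo luminescence. Media-only wells were set as complete cell-killing and DMSO as no toxicity.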
TDP1 block – inhibitors of human tyrosyl-DNA phosphodiesterase TDP1 | Q9NUW8 | recombinant TDP1, AlphaScreen DNA substrate cleavage | Potency, µM (highest dose often 130 µM), actives largely listed as inhibitors | 350,000 compounds, 0.28% hits | AID 485290; note: nearly all actives have a fitted effect of over 40% in size
Target sequence (Q9NUW8 whole entry, looked up): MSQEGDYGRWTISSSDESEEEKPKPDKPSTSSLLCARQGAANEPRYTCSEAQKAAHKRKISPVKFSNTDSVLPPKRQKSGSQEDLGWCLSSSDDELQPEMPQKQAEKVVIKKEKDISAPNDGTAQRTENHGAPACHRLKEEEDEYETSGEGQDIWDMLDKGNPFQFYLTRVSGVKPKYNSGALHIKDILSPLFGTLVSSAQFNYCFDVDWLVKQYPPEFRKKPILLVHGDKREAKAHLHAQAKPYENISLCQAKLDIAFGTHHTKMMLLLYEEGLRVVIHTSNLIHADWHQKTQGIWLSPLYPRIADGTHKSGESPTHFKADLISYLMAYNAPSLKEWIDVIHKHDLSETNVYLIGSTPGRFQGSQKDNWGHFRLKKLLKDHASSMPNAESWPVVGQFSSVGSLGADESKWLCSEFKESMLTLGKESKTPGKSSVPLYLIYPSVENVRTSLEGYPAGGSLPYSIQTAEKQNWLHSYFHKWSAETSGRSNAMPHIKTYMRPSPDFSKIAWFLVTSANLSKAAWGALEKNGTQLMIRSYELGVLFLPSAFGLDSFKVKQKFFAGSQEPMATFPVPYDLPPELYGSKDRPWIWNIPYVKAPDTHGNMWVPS
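E. coli-derived human Tdp1, 1 nM final. Cpd preinc 15 min RT; substrate 15 nM final, 5 min RT; AS bead mix 10 ug/ml final, 10 min RT. Signal loss = tyrosine-FITC cleavage. No-enzyme wells = max signal.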
DT40 TDP1 CPT – growth inhibition of DT40 Tdp1-/-;hTDP1 cells with camptothecin (screen for TDP1 inhibitors). chicken DT40 Tdp1-/-;hTDP1 cells + 20 nM CPT, ATP luminescence, 48 h. 420,000 compounds, 12% hits. Potency, µM (highest dose often 46.2 µM), usual class: inhibitors; note: nearly all actives have a fitted effect of over 55% in size
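Cell growth measured by CellTiter-Glo luminescence after a minimum 48 h, 37 C compound exposure with 20 nM CPT in Tdp1-knockout DT40 cells stably expressing hTDP1, seeded 400/well; qHTS titration format.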
TGFb SMAD3 inh – TGF-b pathway inhibition; AID 588855; HepG2 CAGA-GFP TGF-b/SMAD3 reporter, GFP fluorescence, 18 h; TGF-beta stimulated, 500 pg/mL final; Potency, µM (top dose mostly 46.1 µM), most hits filed as inhibitors; 410,000 compounds, 1.2% hits; note: nearly all actives have a fitted effect of over 65% in size
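GFP signal (ex488/em500-530) from TGF-beta-stimulated HEPG2 CAGA-GFP cells, 500 pg/mL final, 18 h at 37 degrees C in DMEM plus 1% FBS, normalized to unstimulated and DMSO-stimulated controls.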
Hits are given with their value; ! = not confirmed by another sample. Unless noted, calls come from the whole dose curve; as a rule, active = well fitted curve in the direction sought with a large enough effect; inconclusive = small, poorly fitted or top-dose-only effect, or another doubt; inactive = no such curve, though single readings can be large; an effect the other way counts as inactive or inconclusive.

COc1ccccc1C1CC(c2cccs2)=Nc2ccccc2S1 (centres undefined) was read as IL1B secr inh inactive, TDP1 cell noCPT inconclusive, HepG2 tox inactive, TDP1 block inactive, DT40 TDP1 CPT inconclusive and TGFb SMAD3 inh inconclusive.
For CN(Cc1ccccc1)C(=O)c1ccc(NC(=O)Cc2ccc(NC(=O)C3CCN(C(=O)C4CCCC4)CC3)cc2)cc1 the results were IL1B secr inh inactive, TDP1 cell noCPT inconclusive, HepG2 tox inactive, DT40 TDP1 CPT inconclusive and TGFb SMAD3 inh inactive.
CCCn1c(N2CCN(CC(=O)c3c(C)n(C)c4ccc(OC)cc34)CC2)nc2c1c(=O)[nH]c(=O)n2C was read as IL1B secr inh inactive, TDP1 cell noCPT 21µM, HepG2 tox inactive, TDP1 block inactive, DT40 TDP1 CPT inconclusive and TGFb SMAD3 inh inactive.
`COc1ccc(NC(=O)c2cccc(OC(F)F)c2)cc1Cl` gave IL1B secr inh inactive, TDP1 cell noCPT inactive, HepG2 tox inactive, TDP1 block inactive, DT40 TDP1 CPT inactive and TGFb SMAD3 inh inactive.
For COc1ccc(CNC(=O)COCc2cc(-c3cccs3)on2)cc1 the results were TDP1 cell noCPT inconclusive, HepG2 tox inactive, TDP1 block inactive, DT40 TDP1 CPT inactive and TGFb SMAD3 inh inconclusive.
For O=C(Nc1cccc(C(=O)N2CCOCC2)c1)C1CC1 the results were IL1B secr inh inactive, TDP1 cell noCPT inactive, HepG2 tox inactive, DT40 TDP1 CPT inactive and TGFb SMAD3 inh inactive.
Screening COC(=O)c1ccc(OCC(=O)NCCC2=CCCCC2)c(OC)c1 returned IL1B secr inh inactive, TDP1 cell noCPT 23.1µM, HepG2 tox inactive, TDP1 block inactive, DT40 TDP1 CPT inconclusive and TGFb SMAD3 inh inactive.
`O=C(NC1CCCCC1)C1CCCN(S(=O)(=O)c2cccc3cccnc23)C1` (centres undefined) gave IL1B secr inh inactive, TDP1 cell noCPT inconclusive, HepG2 tox inactive, TDP1 block inactive, DT40 TDP1 CPT inconclusive and TGFb SMAD3 inh inconclusive.
Screening CCN(C(=O)CSc1nnc(-c2cc(OC)c(OC)c(OC)c2)o1)c1ccccc1 returned TDP1 cell noCPT 5.8µM, HepG2 tox inactive, DT40 TDP1 CPT 14.6µM and TGFb SMAD3 inh inactive.
COc1ccc(CCn2c(=N)c(S(=O)(=O)c3ccccc3)cc3c(=O)n4ccccc4nc32)cc1 was read as IL1B secr inh inactive, TDP1 cell noCPT inconclusive, HepG2 tox inactive, TDP1 block inactive, DT40 TDP1 CPT inactive and TGFb SMAD3 inh inactive.
Cc1ccc2c(c1)N(C(=O)CCC(=O)N1CCN(c3cccc(C)c3C)CC1)CCO2 was read as IL1B secr inh inactive, TDP1 cell noCPT 18.4µM, HepG2 tox inactive, DT40 TDP1 CPT 16.4µM and TGFb SMAD3 inh inconclusive.
For Cc1cc(NCC(=O)Nc2ccc(C)c(S(=O)(=O)N3CCOCC3)c2)ccc1Br the results were IL1B secr inh inactive, TDP1 cell noCPT 18µM, HepG2 tox inactive, DT40 TDP1 CPT inconclusive and TGFb SMAD3 inh inconclusive.
Cc1ccc(-c2ccc(/C=C3\C(=O)ON=C3c3ccccc3)o2)c([N+](=O)[O-])c1 was read as IL1B secr inh -107, TDP1 cell noCPT 16µM, HepG2 tox inactive, TDP1 block inactive, DT40 TDP1 CPT 8.2µM and TGFb SMAD3 inh inactive.
Cn1c(=O)n(C)c2cc(NS(=O)(=O)c3ccc(Cl)cc3)c(NCc3ccccc3)cc21 was read as TDP1 cell noCPT 13µM, HepG2 tox inactive, TDP1 block inactive, DT40 TDP1 CPT 10µM and TGFb SMAD3 inh inconclusive.
For CCOC(=O)CCCCCC(=O)Nc1ccc2c(c1)C(=O)N([C@H](C)CO)C[C@H](C)[C@@H](CN(C)C(=O)Nc1ccccc1)OCCCC[C@@H](C)O2 the results were IL1B secr inh inactive, TDP1 cell noCPT inconclusive, HepG2 tox inactive, DT40 TDP1 CPT inconclusive and TGFb SMAD3 inh inactive.
For COc1cccc2sc3cc(NCCCN4CCOCC4)ccc3c(=O)c12 the results were IL1B secr inh -60, TDP1 cell noCPT inconclusive, HepG2 tox inactive, TDP1 block inactive, DT40 TDP1 CPT inconclusive and TGFb SMAD3 inh inactive.
`CSc1ccc(-c2nc3cccc(C)n3c2Nc2ccc(Cl)cc2)cc1` gave TDP1 cell noCPT 7.3µM, HepG2 tox inactive, TDP1 block inactive, DT40 TDP1 CPT 9.2µM and TGFb SMAD3 inh inactive.
Screening C[C@H]1CN([C@@H](C)CO)C(=O)Cc2cc(NC(=O)C3CC3)ccc2O[C@H]1CN(C)Cc1ccc(C(=O)O)cc1 returned IL1B secr inh inactive, TDP1 cell noCPT inactive, HepG2 tox inactive, TDP1 block inactive, DT40 TDP1 CPT inactive and TGFb SMAD3 inh inactive.
For COc1ccc(N2CCN(C(=O)Cc3coc4ccc(C)cc34)CC2)cc1 the results were TDP1 cell noCPT inconclusive, HepG2 tox inactive, TDP1 block inactive, DT40 TDP1 CPT 18µM and TGFb SMAD3 inh inconclusive.
COC(=O)Cc1c(C)c2ccc(OCC(=O)N(C)C)cc2oc1=O was read as IL1B secr inh inactive, TDP1 cell noCPT inactive, HepG2 tox inactive, TDP1 block inactive, DT40 TDP1 CPT inactive and TGFb SMAD3 inh inactive.
COCCCNc1nc2c(c(=O)[nH]c(=O)n2C)n1CCCc1ccccc1 was read as IL1B secr inh inactive, TDP1 cell noCPT inactive, HepG2 tox inactive, TDP1 block inactive, DT40 TDP1 CPT inactive and TGFb SMAD3 inh inactive.
CC1(C(=O)NS(=O)(=O)c2ccc(Cl)s2)CCN1C(=O)c1ccccc1CCc1ccccc1 (centres undefined) was read as IL1B secr inh inactive, TDP1 cell noCPT inconclusive, HepG2 tox inactive, DT40 TDP1 CPT inconclusive and TGFb SMAD3 inh inactive.
For CN(C)c1ccc(SC#N)cc1 the results were IL1B secr inh -99, TDP1 cell noCPT inactive, HepG2 tox inactive, TDP1 block inactive, DT40 TDP1 CPT inactive and TGFb SMAD3 inh inactive.
Screening COC(=O)c1ccc(Cn2nc(-c3ccc(C)cc3)ccc2=O)cc1 returned IL1B secr inh inactive, TDP1 cell noCPT inconclusive, HepG2 tox inactive, TDP1 block inactive, DT40 TDP1 CPT 16.4µM! and TGFb SMAD3 inh inactive.
For COc1cccc(Nc2nc(-c3cccs3)nc3ccccc23)c1 the results were IL1B secr inh -58, TDP1 cell noCPT 23µM, HepG2 tox inactive, TDP1 block inactive, DT40 TDP1 CPT inconclusive and TGFb SMAD3 inh inconclusive.
Screening COc1ccc(OC)c(S(=O)(=O)Nc2cccc(O)c2)c1 returned IL1B secr inh inactive, TDP1 cell noCPT inactive, HepG2 tox inactive, DT40 TDP1 CPT inactive and TGFb SMAD3 inh inactive.
For O=C1c2ccccc2C(Nc2ccc3c(c2)OCCO3)N1Cc1ccc2c(c1)OCO2 (centres undefined) the results were IL1B secr inh inactive, TDP1 cell noCPT inconclusive, HepG2 tox inactive, TDP1 block inactive, DT40 TDP1 CPT inconclusive and TGFb SMAD3 inh inactive.
Screening CCc1cccc(C)c1NC(=O)Cn1nnc(-c2nc(-c3ccccc3F)no2)c1N returned TDP1 cell noCPT inactive, HepG2 tox inactive, TDP1 block inactive, DT40 TDP1 CPT inactive and TGFb SMAD3 inh inconclusive.
